PubChem BioAssay (NCATS)
Inconclusive results are not listed. A number with no mark means an inactive call. The source made the active and inactive calls. Calls come from the whole dose curve; as a rule, active = well fitted activation curve with a large enough effect; inconclusive = small, poorly fitted or top-dose-only effect; inactive = flat fitted curve, though single readings scatter. Square brackets hold non-standard residues; d marks the D form. Peptide text beside a SMILES is read from it. ξ: configuration not given here. ξL = CC(C)CC(N)C(=O)O

Assay: HEK293 24hr Apoptosis Induction qHTS against the NCATS CANVASS Library (AID 1347359); for activation: 0% is about no effect
Settings: HEK293 caspase-3/7 activation, Caspase-Glo luminescence; series mostly up to 46.1 µM; activation: at the top concentration
In short: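 HEK293 cells (500/well, DMEM + 10% FBS) were exposed to compounds in an 11-point series for 24 hours at 37 degrees C, then caspase-3/7 activity was read by Caspase-Glo DEVD luciferase luminescence after 15 min.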
Potency is the fitted concentration of half-maximal effect.

Row | SMILES | activation | Potency
1 | CC(=O)N[C@H](C)c1nc(/C=C/C=C/C(=O)CC2CC(=O)CC[C@]2(C)O)cs1 (stereo not given in full) | 0.677% | –
2 | CN1C(=O)C(=O)N2C(=C[C@]3(c4c[nH]c5ccccc45)c4ccccc4N[C@H]23)C1=O | 4.5% | –
3 | CN1CC[C@]23c4ccccc4N[C@H]1[C@]21CCN(C)[C@H]3Nc2ccccc21 | -0.938% | –
4 | C/C=C1/C2=CCCN3C(=O)O[C@H]([C@H]1O)[C@H]23 | -2.77% | –
5 | O=C1CC(c2ccc(O)cc2)Oc2ccccc21 (stereo not given) | -8.84% | –
6 | COc1c(O)cc(O)c2c(=O)cc(-c3ccccc3)oc12 | -6.95% | –
7 | COC1C(C)OC(OCC23C[C@@H]4[C@H](C)CC[C@H]4C4(C=O)CC2C=C(C(C)C)C34C(=O)O)[C@@H](O)[C@H]1O (stereo not given in full) | 1.17% | –
8 | CN1CC[C@@]2([C@@]34CCN(C)[C@@H]3Nc3ccccc34)c3ccccc3N[C@@H]12 | -7.29% | –
9 | COc1ccc(-c2oc3cc(OC)cc(OC)c3c(=O)c2O)cc1 | -7% | –
10 | CC[C@@H](C)[C@H]1NC(=O)C(CC(C)C)NC(=O)[C@@H](CC(C)C)NC(=O)[C@H](Cc2c[nH]c3ccccc23)NC(=O)CNC(=O)[C@@H](CC(N)=O)NC1=O (stereo partly drawn) (cyclo(GW[dL][ξL][dI][dN])) | -2.7% | –
11 | Cc1cc(O)cc2c1C(=O)c1c(O)cc(O)cc1C2=O | 2.95% | –
12 | C=C(Cl)[C@](Cl)(CBr)CC[C@@H](Br)C(C)(C)Cl | 5% | –
13 | C=C(C)C(=O)O[C@H]1C[C@@]2(C)OC(=CC2=O)/C(C)=C\[C@H]2OC(=O)C(=C)[C@H]12 | – | 2960 nM (active)
14 | C=C[C@]1(C)CC[C@@H]([C@H](C)C(=O)CC=C(C)C)O1 | -6.72% | –
15 | CC[C@@H]1C[C@@]2(CC)OC(=O)[C@@]3(CC)[C@H](CC)[C@@H]1[C@@H]23 | -7.36% | –
16 | [C-]#[N+][C@@]12C(=O)[C@@H]3[C@@H](O[C@@]4(C(=O)N(C)c5cccc1c54)C3(C)C)C(=O)[C@@]2(C)C=C | -7.07% | –
17 | COC(=O)c1cccc2oc(-c3cccc4oc(-c5c(C)cccc5O)nc34)nc12 | -7.11% | –
18 | C[C@@]12CCC[C@@](C)(C(=O)OP(=O)(O)OC[C@H]3O[C@@H](n4cnc5c(N)ncnc54)[C@H](O)[C@@H]3O)[C@H]1C[C@@H](O)[C@@]13C[C@@H](CC[C@@H]21)[C@](C)(O)C3 | -4.68% | –

Row | SMILES | activation | Potency
19 | CCC(C)=C1OC(=O)[C@H](C)[C@H](O)[C@H](Cc2cccnc2)NC(=O)C(NC(=O)c2ncccc2O)C(C)OC1=O (stereo not given in full) | 1.59% | –
20 | C[C@@]12CCC[C@@](C)(C(=O)O)[C@H]1CC[C@@]13C[C@@H](CC[C@H]12)[C@](C)(O)C3 | 3.04% | –
21 | O=C1OC(CCO)c2cccc(O)c21 (stereo not given) | 1.74% | –
22 | C=C1C[C@]23C=CC(=O)[C@@](C)(CCCC(C)C(=O)N[C@@H](CO)C(=O)O)[C@@H]2C[C@@H]1CC3 (stereo not given in full) | 2.71% | –
23 | COc1cc2ccc(=O)oc2c(O)c1O[C@@H]1O[C@H](CO)[C@@H](O)[C@H](O)[C@H]1O | 2.26% [at 27.5 µM] | –
24 | C/C(=C\[C@@H](C)CC/C=C/CC/C=C/C(=O)O)[C@@H](O)[C@H](C)C(=O)CCCC1CC(=O)NC(=O)C1 | -0.313% | –
25 | CO[C@@H](C[C@@H](C)[C@@H](O)/C=C/C=C/CNC(=O)C(C)(C)[C@H](O)\C(C)=C/C=C\C=C\Cc1cnco1)[C@]1(O)[C@@H](C)C(=O)N(C)[C@@]12COC2=O | -1.93% | –
26 | O=C1CC(c2ccc(O)cc2)Oc2cc(O)cc(O)c21 (stereo not given) | -6.65% | –
27 | O=C1CC(c2ccc(O)cc2)Oc2cc(O)ccc21 (stereo not given) | -7.88% | –
28 | CN1CC[C@@]23c4ccccc4N[C@@H]1[C@@]21CCN(C)[C@@H]3Nc2ccccc21 | -6.55% | –
29 | C[C@@]12CCC[C@@](C)(C(=O)O)[C@H]1C[C@@H](O)[C@@]13C[C@@H](CC[C@@H]21)[C@](C)(O)C3 | 1.31% | –
30 | O=Cc1ccc2n1C[C@]1(OC2)O[C@H](CO)[C@@H](O)[C@@H]1O | 2.14% | –
31 | C=C[C@@]1(C)CC[C@@H]([C@H](C)C(C)=O)O1 | -7.62% | –
32 | C/C=C(/CO)C(=O)O[C@@H]1[C@H](O)[C@@H](C(=O)OC)O[C@@H]2C[C@H]3OC(n4cnc5c(N)ncnc54)[C@H](OC)[C@H]3O[C@@]12O (stereo not given in full) | 3.13% | –
33 | C/C=C/[C@H]1[C@H]2C(=O)c3c(O)c(C)c(O)c(C)c3[C@]1(C(=O)O)C(=O)C=C2C | 2.37% | –
34 | C[C@@]12C[C@@H](C[C@@H]3C(=O)O[C@@H](c4ccoc4)[C@H](OC(=O)c4ccccc4)[C@@H]31)OC2=O | -7.42% | –
35 | C=C1CCC2C(C)(C(=O)O)CCC(CC/C(C)=C/C(=O)NC(CCC(N)=O)C(=O)O)[C@@]2(C)C1 (stereo not given in full) | 1.19% | –
